According to PubChem BioAssay (NCATS):
Records with an inconclusive call do not appear. Where a call stands in place of a potency, no number is given. Values without a mark were called inactive. Active and inactive are the calls of the source. The call rests on the fitted dose curve; in most records, active means well fitted cell-killing curve with a large enough effect; inconclusive means small, poorly fitted or top-dose-only effect, or effect the other way; inactive means no such curve, though single readings can be large or run the other way.

Legend:
[1] = Viability qHTS for spleen associated tyrosine kinase inhibitor (SYKi) naive MV4-11 cells (AID 1963823); further: nearly all actives have a fitted effect of over 40% in size
How it was run: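 Read-out: CellTiter-Glo luminescence. Exposure: 72 hr, 37 C, 5% CO2, 95% humidity. Cells: MV4-11 without SYK inhibitor history, 500/well, qHTS format.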

[2] = Viability qHTS for spleen associated tyrosine kinase inhibitor (SYKi) drug resistant MV4-11 cells (AID 1963824); further: nearly all actives have a fitted effect of over 35% in size
How it was run: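 SYK inhibitor-resistant MV4-11 AML cells, 500 per well, added to predispensed compounds and incubated 72 hr at 37 C, 5% CO2. Viability measured by CellTiter-Glo luminescence after 10 min at room temperature.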
Potency means the concentration at half of the fitted maximal effect.

SMILES	Potency [1]	Potency [2]	viability (% of control) [1]	viability, % of control [2]
CC1CCC2C(C)(C)[C@H](O)CC[C@]2(C)C12Cc1c(O)cc3c(c1O2)CN(C(CCC(=O)O)C(=O)O)C3=O (some centres undefined)	inactive	inactive		
O=C(O)c1ccc(OC2OC(CO)C(O)C(O)C2O)cc1 (centres undefined)	inactive	inactive		
CC(C)=CCc1cc(O[C@@H]2O[C@H](CO[C@@H]3OC[C@](O)(CO)[C@H]3O)[C@@H](O)[C@H](O)[C@H]2O)ccc1O	inactive	inactive		
CC1=C2CC3C(CCC3(C)O)C(C)(O)CC2OC1=O (centres undefined)	inactive	inactive		
CCC(C)CNCC(=O)N1CCC2SC=CC2C1COc1cccc(C)c1 (centres undefined)	11.6 µM (active)	10.3 µM (active)		
O=C(O)Cc1nn(Cc2nc3cc(C(F)(F)F)ccc3s2)c(=O)c2nccnc12	inactive	inactive		
CCn1cc(C2=NOC(C(=O)Nc3c(C)n(C)n(-c4ccccc4)c3=O)C2)c(C)n1 (centres undefined)	inactive	inactive		
COc1ccc(-c2nc(-c3cc(C(F)(F)F)cc(C(F)(F)F)c3)n(Cc3ccc(C(N)=O)cc3)c2-c2ccc(OC)cc2)cc1	7.31 µM (active)	3.66 µM (active)		
CC(C)C1CCC(C(=O)N[C@@H](Cc2ccccc2)C(=O)O)CC1 (some centres undefined)	inactive	inactive		
CC(C)CC(=O)NCCn1cc(C(=O)O)c(=O)cc1C(O)c1ccccc1 (centres undefined)	inactive	inactive		
C=C(C)C(=O)O[C@H]1[C@H]2C(=C)C(=O)O[C@@H]2C[C@@H](C)[C@@H]2O[C@@H]2C(=O)[C@](C)(O)[C@@H]1OC(=O)C(=C)C	1 µM (active)	1 µM (active)		
CC1(C)CCC2(C(=O)OC3OCC(O)C(O)C3O)CCC3(C)C(=CCC4C5(C)CC(O)C(OC6OC(COC7OCC(O)C(O)C7O)C(O)C(O)C6O)C(C)(C)C5CCC43C)C2C1 (centres undefined)			68.8% [at 9.25 µM]	78.5% [at 9.25 µM]
